Drawing on PubChem BioAssay (EPA / NIEHS), this text covers AC50 and outcome for 38 compounds.

In general, AC50 refers to the concentration at which the activity in the assay is half-maximal.

Inconclusive results are not listed. Activity calls are given as the source filed them. The calls were made as follows: active = hit-call score of the fitted dose curve at least 0.9, where 1 is the maximum; inconclusive = response in the unintended direction; inactive = score below 0.9.

One test can be described thus: Tanguay_ZF_120hpf_YSE_legacy: (Legacy) Oregon State University Tanguay Lab 120 Hour Post-fertilization zebrafish Assay for Yolk Sac Edema (AID 2283634).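 As to AC50: actives raise the incidence of yolk sac edema above the DMSO baseline.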 In a few lines: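 Single dechorionated embryos were held in sealed plates at 28C with test chemical (0.64% DMSO final) from 6 hpf until 120 hpf. Edema of the yolk sac was then recorded as a binary endpoint; non-mortality endpoints were skipped for dead embryos.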
`COc1cccc([C@H](O)C2CCN(CCc3ccc(F)cc3)CC2)c1OC`: the half-maximal activity concentration (AC50) is 44.9 µM (active).

Take `OC12N=C(c3ccccc3)SC1Cc1cc(Cl)ccc12` (configuration not stated): the concentration at half-maximal activity (AC50) is 47.3 µM (active).

For `Oc1ccc2ccccc2c1`, the concentration at half-maximal activity (AC50) was 36.9 µM (active).

On to `CCCCCCCCN(C)CCCCCCCC`, for which the compound was called inactive.

For `Cc1oc2c(NC(=O)c3c(Cl)cccc3Cl)cccc2c1C(C)(C)O`, the outcome was inactive.

`Clc1cc(Cl)c2c(c1)N=C1CCCCCN1C2`: the concentration at half-maximal activity (AC50) is 21.5 µM (active).

Regarding `C[C@]12CC[C@@H]3c4ccc(O)cc4CC[C@H]3[C@@H]1CCC2=O`, the compound was called inactive.

As for `O=C(O)Cn1c(=O)n(Cc2ccc(Br)cc2F)c(=O)c2ccc(Cl)cc21`, the compound was called inactive.

On to `O=c1[nH]sc2ccccc12`, for which the compound was called inactive.

As to `CCCCCCCCCCCO`, the compound was called inactive.

With `COCC(C)OCC(C)OCC(C)O` (configuration not stated), the outcome was inactive.

For `Cc1ncc(CO)c(CO)c1O`, the result was inactive.

Consider `CCOC(=O)O[C@H](C)OC(=O)c1ccc2c(c1)cc(C(=O)NC1CCN(C(C)C)CC1)n2Cc1cc(-c2ccc(Cl)s2)on1`, for which the compound was called inactive.

For the compound `CC(O)CC(C)(C)O` (configuration not stated), the outcome was inactive.

Regarding `CC1=CC(=O)/C(=C(/C)O)C(=O)O1`, the compound was called inactive.

Consider `C[C@]12CC[C@@H]3c4ccc(O)cc4CC[C@H]3[C@@H]1CC[C@H]2O`, for which the compound was classed as inactive.

For the compound `c1ccc(C[n+]2cccc3ccccc32)cc1`, the outcome was inactive.

As for `CC(C)(C)c1cc(/C=C2\SC(N)=NC2=O)cc(C(C)(C)C)c1O`, the compound was classed as inactive.

On to `Cc1ccc(C(C)C)cc1`, for which the compound was classed as inactive.

Consider `CCCCOC(=O)CC(CC(=O)OCCCC)(OC(C)=O)C(=O)OCCCC`, for which the compound was classed as inactive.

Consider `CCCCCCCCCCCCO`, for which the call was inactive.

Take `OCCO`: the result was inactive.

On to `CCCC(=O)OCCC(C)C`, for which the call was inactive.

With `O=c1ccc2ccccc2o1`, the outcome was inactive.

Consider `O=C(O)c1ccccc1-n1cc(C(=O)O)c(=O)c2cc(Nc3c(F)cc(F)cc3Cl)c(Cl)cc21`, for which the call was inactive.

As for `Cc1cc2c(cc1C(F)(F)F)N(C(=O)Nc1ccc(Oc3cccnc3C)nc1)CC2`, the outcome was inactive.

Consider `CC[C@@H]1C[C@H](N(Cc2cc(C(F)(F)F)cc(C(F)(F)F)c2)C(C)=O)c2cc(C(F)(F)F)ccc2N1C(=O)OC(C)C`, for which the compound was classed as inactive.

In the case of `Cc1occc1C(=O)Nc1ccc(C(=O)N2CCC(F)(F)/C(=C\C(=O)N3CCC(N4CCCCC4)CC3)c3ccccc32)cc1`, the outcome was inactive.

Turning to `CC(C)(O)c1ccc(CNC(=O)c2cccnc2Oc2ccc3nonc3c2)cc1`, the call was inactive.

Turning to `CN1C(=O)CC[C@H]1c1cccnc1`, the outcome was inactive.

Regarding `O=C=NCCCCCCN=C=O`, the compound was classed as inactive.

Consider `O=C(O)c1ccccc1C(=O)OCc1ccccc1`, for which the outcome was inactive.

Another test is described as follows: Tanguay_ZF_120hpf_AXIS_legacy: (Legacy) Oregon State University Tanguay Lab 120 Hour Post-fertilization zebrafish Assay for Body Axis Malformation (AID 2283635).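 As to AC50: potency for an increased fraction of larvae scored with body axis malformation.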 The method in brief: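 Each dechorionated embryo was exposed alone from 6 hpf, with DMSO at 0.64% (vol/vol) and trimethyltin chloride 5 uM as positive control. Axis malformation was recorded at 120 hpf unless the embryo had died.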
As to `COc1cccc([C@H](O)C2CCN(CCc3ccc(F)cc3)CC2)c1OC`, the AC50 was 34 µM (active).

Take `OC12N=C(c3ccccc3)SC1Cc1cc(Cl)ccc12` (configuration not stated): the AC50 was 50 µM (active).

Regarding `Oc1ccc2ccccc2c1`, the concentration at half-maximal activity (AC50) is 55.2 µM (active).

With `CCCCCCCCN(C)CCCCCCCC`, the result was inactive.

In the case of `Cc1oc2c(NC(=O)c3c(Cl)cccc3Cl)cccc2c1C(C)(C)O`, the outcome was inactive.

Take `CCCCCCCC[Si](OCC)(OCC)OCC`: the result was inactive.

As for `Clc1cc(Cl)c2c(c1)N=C1CCCCCN1C2`, the AC50 is 7.43 µM (active).

For `c1ccc2ccccc2c1`, the outcome was inactive.

For the compound `C[C@]12CC[C@@H]3c4ccc(O)cc4CC[C@H]3[C@@H]1CCC2=O`, the result was inactive.

As for `O=C(O)Cn1c(=O)n(Cc2ccc(Br)cc2F)c(=O)c2ccc(Cl)cc21`, the result was inactive.

For `CCCCCCCCCCCO`, the compound was called inactive.

On to `CN(C)c1ccc(C(=C2C=CC(=[N+](C)C)C=C2)c2ccc(N(C)C)cc2)cc1`, for which the compound was called inactive.

For the compound `CCO[Si](CCCNC(N)=O)(OCC)OCC`, the call was inactive.

As for `COCC(C)OCC(C)OCC(C)O` (configuration not stated), the result was inactive.

As to `Cc1ncc(CO)c(CO)c1O`, the compound was called inactive.

Regarding `CCOC(=O)O[C@H](C)OC(=O)c1ccc2c(c1)cc(C(=O)NC1CCN(C(C)C)CC1)n2Cc1cc(-c2ccc(Cl)s2)on1`, the compound was called inactive.

In the case of `CC(O)CC(C)(C)O` (configuration not stated), the result was inactive.

As to `CC1=CC(=O)/C(=C(/C)O)C(=O)O1`, the result was inactive.

Turning to `C[C@]12CC[C@@H]3c4ccc(O)cc4CC[C@H]3[C@@H]1CC[C@H]2O`, the outcome was inactive.

Consider `c1ccc(C[n+]2cccc3ccccc32)cc1`, for which the result was inactive.

In the case of `CC[C@H](NC(=O)c1cc(F)ccc1NS(=O)(=O)c1cccc2cccnc12)c1ccccc1`, the outcome was inactive.

Take `Cc1ccc(C(C)C)cc1`: the compound was called inactive.

As for `CCCCOC(=O)CC(CC(=O)OCCCC)(OC(C)=O)C(=O)OCCCC`, the result was inactive.

Turning to `CCCCCCCCCCCCO`, the compound was called inactive.

`OCCO`: the outcome was inactive.

Turning to `CCCC(=O)OCCC(C)C`, the outcome was inactive.

Take `O=c1ccc2ccccc2o1`: the compound was called inactive.

In the case of `Cc1cc2c(cc1C(F)(F)F)N(C(=O)Nc1ccc(Oc3cccnc3C)nc1)CC2`, the call was inactive.

For `CC[C@@H]1C[C@H](N(Cc2cc(C(F)(F)F)cc(C(F)(F)F)c2)C(C)=O)c2cc(C(F)(F)F)ccc2N1C(=O)OC(C)C`, the compound was classed as inactive.

As to `O=C1O[C@H]([C@@H](O)CO)C(O)=C1O`, the call was inactive.

`Cc1occc1C(=O)Nc1ccc(C(=O)N2CCC(F)(F)/C(=C\C(=O)N3CCC(N4CCCCC4)CC3)c3ccccc32)cc1`: the outcome was inactive.

For `CC(C)(O)c1ccc(CNC(=O)c2cccnc2Oc2ccc3nonc3c2)cc1`, the result was inactive.

For `CN1C(=O)CC[C@H]1c1cccnc1`, the compound was called inactive.

Turning to `O=C=NCCCCCCN=C=O`, the compound was classed as inactive.

Turning to `O=C(O)c1ccccc1C(=O)OCc1ccccc1`, the compound was called inactive.
